{"source": "PubChem BioAssay AID862", "about": "(The Scripps Research Institute Molecular Screening Center, 2007)", "note": "About 1,700 (0.89%) of roughly 190,000 compounds were called active. Many of the other results were omitted from the sample, so actives are more common in it than they were. Unmarked numbers belong to inactive results.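 How the source made its calls: active means inhibition above the mean inhibition across all screened compounds plus 3 SD (cut at about 44% in these data); inactive means the rest.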"}
{"assay": "IL-6 driven STAT3 reporter inhibitors, primary screen, U3A cells, luciferase, luminescence, MLSCN library (AID 862);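 further: 0% = DMSO only wells and 100% = 100 µM nifuroxazide control wells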", "details": "IL-6 STAT3-luciferase reporter, at 5.5 µM, stronger effect = higher value"}
{"smiles": "COc1cccc(-c2nc3ccc(N4CCN(C)CC4)cc3[nH]2)c1", "inhibition": "85.4% (active)"}
{"smiles": "Cc1c(C(=O)O)cccc1-n1c(C)cc(/C=C2\\C(=O)NC(=O)N(c3ccc4c(c3)OCO4)C2=O)c1C", "inhibition": "2.2%"}
{"smiles": "N#Cc1ccc(Cn2cc(C(=O)c3ccco3)c3ccccc32)cc1", "inhibition": "10.3%"}
{"smiles": "COc1ccc(C(=O)CC2C(=O)N(C)C(=O)N(C)C2=O)cc1", "inhibition": "8.6%"}
{"smiles": "CN1CCN(c2cc(N3CCNCC3)ccc2[N+](=O)[O-])CC1", "inhibition": "-1.6%"}
{"smiles": "O=C(CN1CCCC1=O)NCCc1ccccc1", "inhibition": "3.6%"}
{"smiles": "O=C(CCCn1c(=O)[nH]c2cc(Cl)ccc2c1=O)N1CCC2(CC1)OCCO2", "inhibition": "14.5%"}
{"smiles": "CC1=CC(=Cc2sc3ccccc3[n+]2C)C=C(C)O1", "inhibition": "81.6% (active)"}
{"smiles": "Cc1cccc(-n2c(O)c(/C=N/N3CCOCC3)c(=O)[nH]c2=S)c1", "inhibition": "-17.9%"}
{"smiles": "Cc1nc2ccc(N3CCN(C)CC3)cc2nc1C", "inhibition": "-6.4%"}
